Compounds without any hit were thinned out: in the full panel of roughly 83,000, 20% have a hit.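 For each line, cells grew in 96-well plates with the test compound present at a single concentration for 48 hours.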 Unmarked numbers belong to inactive results. The source made the active and inactive calls. How the source made its calls: active means growth percent below 10; inactive means the rest.

Holding throughout (test): NCI-60 one-dose screen, 48 h (100 = growth as untreated, 0 = no growth, -100 = all killed)
Holding throughout (conditions): 10 µM unless noted

Experiment [1] concerns T-47D breast.
Experiment [2] has as its system BT-549 breast.
Experiment [3] relates to MDA-MB-435 melanoma.
The test system of experiment [4] is SW-620 colon.
Experiment [5] has as its system MCF7 breast.
Experiment [6] relates to HCT-116 colon.
The test system of experiment [7] is HCC-2998 colon.
The test system of experiment [8] is KM12 colon.

For `CCC(=C(c1ccc(OCCN2CCCC2)cc1)c1ccc(OCCN2CCCC2)cc1)c1ccc(Cl)cc1`, the growth in experiment [1] was -41.6% (active); in experiment [2], 69.5%; in experiment [3] it was -91.2% (active); in experiment [4], -77.7% (active); in experiment [5] it was -76% (active); in experiment [6] it was -81% (active). The growth is -93.7% (active) in experiment [7] and -74.2% (active) in experiment [8].
Consider `CCN(CC)c1nc(SCc2ccccc2Cl)ncc1C`, for which the growth was 86.3% in experiment [1]; 134% in experiment [2]; 108% in experiment [3]; 105% in experiment [4]; 106% in experiment [5]; 94.2% in experiment [6]. Moreover, the growth in experiment [7] was 106%; in experiment [8], 108%.
As for `Nc1c(C(=O)Nc2ccccc2Cl)sc2nc3c(cc12)C(O)CCC3` (stereo not given), the growth in experiment [1] was 38.6%; in experiment [2], 52.1%; in experiment [3] it was 1.93% (active); in experiment [4] it was 49.3%; in experiment [5] it was 24.4%; in experiment [6], 29.3%. For the same compound, the results for the growth in experiment [7] and in experiment [8] were 64.3% and 31.9%, respectively.
`O=C1COCCN1c1ccc(Nc2nc(Cl)nc(OCc3cn(Cc4ccccc4)nn3)n2)cc1`: the growth is 68.6% in experiment [1]; 90.3% in experiment [2]; 96.2% in experiment [3]; 88.6% in experiment [4]; 62.4% in experiment [5]; 91.9% in experiment [6]. Also, the growth in experiment [7] was 63.7%; in experiment [8], 90.5%.
In the case of `O=C1C(Cl)=C(Oc2ccccc2)C(=O)c2ccccc21`, the growth in experiment [1] was -0.942% (active); in experiment [2] it was 70.8%; in experiment [3], 108%; in experiment [4] it was 47.6%; in experiment [5], 73%; in experiment [6], 29.3%. The growth in experiment [7] was 66.5%; in experiment [8] it was 27.1%.
On to `COc1cc(C(=O)n2nc(N3CCN(C)CC3)c3cc(N)ccc32)cc(OC)c1OC`, for which the growth in experiment [1] was 57.7%; in experiment [2], 27.9%; in experiment [3], -12% (active); in experiment [4], 30%; in experiment [5], 11.6%; in experiment [6] it was 7.66% (active). Besides, the growth in experiment [7] was 89.7%; in experiment [8], 57.9%.
In the case of `N=C(N)c1ccc(-c2ccc(-c3ccc(Cl)cc3)s2)nc1`, the growth in experiment [1] is 56.4%; in experiment [2] it was 98%; in experiment [3] it was -15% (active); in experiment [4], -83.5% (active); in experiment [5], -73.3% (active); in experiment [6] it was -82.3% (active). Also, the growth in experiment [7] is -78.2% (active); in experiment [8] it was -74.8% (active).
As for `CC1Cc2c(Cl)ncnc2N(C)c2ccc(F)cc21` (stereo not given), the growth is 92.5% in experiment [1]; 108% in experiment [2]; 102% in experiment [3]; 106% in experiment [4]; 97.9% in experiment [5]; 87.5% in experiment [6]. Further, the growth in experiment [7] is 103%; in experiment [8] it was 99.9%.
`CCN(C(=O)N1CCN(c2cc3c(cc2F)c(=O)c(C(=O)O)cn3C2CC2)CC1)c1nc(-c2ccc(Cl)cc2)cs1`: the growth was 22.3% in experiment [1]; -8.09% (active) in experiment [2]; 17.9% in experiment [3]; 18.3% in experiment [4]; 9.42% (active) in experiment [5]; 9.89% (active) in experiment [6]. Moreover, the growth in experiment [7] was 25%; in experiment [8], 13.1%.
For the compound `CCOc1ccc(NC(=O)CSc2oc(-c3ccccc3)nc2S(=O)(=O)c2ccc(F)cc2)cc1`, the growth in experiment [1] was 63.1%; in experiment [2], 96.5%; in experiment [3], 88.9%; in experiment [4], 89.6%; in experiment [5], 71.4%; in experiment [6] it was 21.9%. The growth in experiment [7] is 85.3%; in experiment [8], 84.9%.
With `O=C(NCCCN1CCOCC1)c1cccc(N2C(=O)/C(=C/c3ccc(F)cc3)SC2=S)c1`, the growth in experiment [1] was 91.7%; in experiment [2], 96.8%; in experiment [3], 95.3%; in experiment [4], 95.9%; in experiment [5], 92.9%; in experiment [6], 96.7%. The growth is 97.1% in experiment [7] and 99.6% in experiment [8].
`CC(C)NC1CCC(Nc2ccnc3cc(Cl)ccc23)CC1` (stereo not given): the growth in experiment [1] is 80.3%; in experiment [2], 88.8%; in experiment [3] it was 96%; in experiment [4], 91.7%; in experiment [5], 93.3%; in experiment [6], 76.6%. Besides, the figures for the growth in experiment [7] and in experiment [8] were 101% and 110%, respectively.
Turning to `N#CC1CCc2c(c(-c3cn[nH]c3C(F)(F)F)nc3c(F)cc4[nH]ncc4c23)C1` (stereo not given), the growth in experiment [1] is 1.96% (active); in experiment [2] it was -11.6% (active); in experiment [3], 7.99% (active); in experiment [4], 8.48% (active); in experiment [5], 12.9%; in experiment [6], 5.5% (active). The growth in experiment [7] was 44%; in experiment [8], 13.6%.
Take `CC(C)(C)n1cc(-c2ccnc(NCCNS(=O)(=O)c3cccc4ccccc34)c2)c(-c2cccc(F)c2)n1`: the growth in experiment [1] was -12.6% (active); in experiment [2], -80.9% (active); in experiment [3], -31.8% (active); in experiment [4], -26% (active); in experiment [5], -35% (active); in experiment [6], -87.2% (active). Also, the growth is -41.8% (active) in experiment [7] and -14% (active) in experiment [8].
Regarding `CCOC(=O)c1c(NC(=O)c2ccc(C(C)C)cc2)sc2c(CN(C)C)c(O)ccc12`, the growth in experiment [1] was 61%; in experiment [2] it was 89.7%; in experiment [3], 21.3%; in experiment [4], -58.6% (active); in experiment [5], 15.2%; in experiment [6], 4.82% (active). In addition, the results for the growth in experiment [7] and in experiment [8] were -55.8% (active) and 1.36% (active), respectively.
On to `O=C(Nc1ncc(Cc2ccc(Cl)c(C(F)(F)F)c2)s1)c1ccc2nnsc2c1`, for which the growth in experiment [1] is 24.8%; in experiment [2], 65.5%; in experiment [3], 22.6%; in experiment [4], 44.3%; in experiment [5] it was 20.4%; in experiment [6], 45%. Moreover, the values for the growth in experiment [7] and in experiment [8] were 10.6% and 37.8%, respectively.
Consider `N#C/C(=C\c1ccc(Br)cc1)n1nnc2ccc(F)cc21`, for which the growth in experiment [1] was 8.46% (active); in experiment [2], 1.54% (active); in experiment [3], -34.1% (active); in experiment [4], -48.4% (active); in experiment [5], 5.23% (active); in experiment [6] it was -75.3% (active). Besides, the growth in experiment [7] was -63.6% (active); in experiment [8] it was -24.7% (active).
With `Cc1ccc(C(C(N)=O)C(C(N)=O)c2ccccc2)cc1` (stereo not given), the growth in experiment [1] is 112%; in experiment [2] it was 113%; in experiment [3], 109%; in experiment [4], 105%; in experiment [5], 112%; in experiment [6] it was 101%. Besides, the growth in experiment [7] is 112%; in experiment [8], 105%.
On to `Cn1c(-c2ccc(Br)cc2)c(O)c(=O)c2c(F)cccc21`, for which the growth in experiment [1] was 57.7%; in experiment [2], 70.6%; in experiment [3] it was 67.8%; in experiment [4] it was 51%; in experiment [5], 37.1%; in experiment [6] it was 35.1%. The growth was 64.5% in experiment [7] and 53.3% in experiment [8].
As for `Cc1cc2c(O)c(-c3cc(Cl)ccc3Cl)c3sc(=O)oc3c2cc1C`, the growth was 32.4% in experiment [1]; 81.7% in experiment [2]; 47.3% in experiment [3]; 57.8% in experiment [4]; 60.9% in experiment [5]; 36.2% in experiment [6]. Also, the growth in experiment [7] was 102%; in experiment [8], 59.1%.
Consider `Cn1c(=O)c2c(nc(NC3=NS(=O)(=O)c4ccccc43)n2CC(=O)N2CCc3ccccc32)n(C)c1=O`, for which the growth was 91.3% in experiment [1]; 91.7% in experiment [2]; 101% in experiment [3]; 95.2% in experiment [4]; 103% in experiment [5]; 97.9% in experiment [6]. The figures for the growth in experiment [7] and in experiment [8] were 96.9% and 107%, respectively.
As for `CC(=O)Nc1nc2ccc(NS(=O)(=O)c3cccc4c(N(C)C)cccc34)cc2[nH]1`, the growth in experiment [1] is 74.3%; in experiment [2], 61.3%; in experiment [3] it was -28.6% (active); in experiment [4] it was 38.7%; in experiment [5], 22.4%; in experiment [6], 62.2%. The growth is 83.3% in experiment [7] and 55.1% in experiment [8].
On to `N#CC1=C(N)Oc2c(sc3c(Br)cccc23)C1c1ccc(F)cc1` (stereo not given), for which the growth is 50% in experiment [1]; 25.3% in experiment [2]; -10.3% (active) in experiment [3]; 32.2% in experiment [4]; 12.1% in experiment [5]; 11.9% in experiment [6]. Further, the figures for the growth in experiment [7] and in experiment [8] were 23.5% and 23.1%, respectively.
For `CCOC(=O)C#Cc1c(C(=O)OCC)nnn1[C@@H]1O[C@H](CO)[C@H]2OC3(CCCCC3)O[C@H]21`, the growth in experiment [1] was 13.2%; in experiment [2], 94.2%; in experiment [3] it was 79.7%; in experiment [4], -70.9% (active); in experiment [5], 8.45% (active); in experiment [6], 66.5%. Further, the figures for the growth in experiment [7] and in experiment [8] were 85.4% and 94.5%, respectively.
`O=C(CSc1nc2ccc([N+](=O)[O-])cc2[nH]1)Nc1cccc(C(F)(F)F)c1`: the growth in experiment [1] is 6.1% (active); in experiment [2] it was 16.5%; in experiment [3], 13.8%; in experiment [4] it was 28.2%; in experiment [5], 15.7%; in experiment [6] it was 12.8%. Further, the growth in experiment [7] is 30.7%; in experiment [8], 17.1%.
Turning to `O=C(Cn1c(=O)sc2nc3ccccc3nc21)Nc1ncc(Cc2cccc(Cl)c2Cl)s1`, the growth in experiment [1] was 81.6%; in experiment [2] it was 100%; in experiment [3], 101%; in experiment [4], 100%; in experiment [5], 91.6%; in experiment [6], 102%. Besides, the growth is 101% in experiment [7] and 99.9% in experiment [8].
In the case of `C=C(C)[C@@H]1CC[C@]2(C(=O)NCCNCCN)CC[C@]3(C)[C@H](CC[C@@H]4[C@@]5(C)C/C(=C/c6ccncc6)C(=O)C(C)(C)[C@@H]5CC[C@]43C)[C@@H]12`, the growth in experiment [1] is 80.8%; in experiment [2], 95.2%; in experiment [3], 92.7%; in experiment [4], 92.7%; in experiment [5] it was 97.6%; in experiment [6] it was 83.7%. In addition, the figures for the growth in experiment [7] and in experiment [8] were 91.6% and 96.9%, respectively.
As for `O=C1N[C@@H]2NC(=[N+]3CCOCC3)N[C@@H]2N1`, the growth is 101% in experiment [1]; 110% in experiment [2]; 105% in experiment [3]; 98.8% in experiment [4]; 95.9% in experiment [5]; 104% in experiment [6]. Also, the growth in experiment [7] is 108%; in experiment [8], 107%.
With `CCOP(=O)(OCC)c1nc(-c2ccccc2)oc1NCc1cccnc1`, the growth was 85.5% in experiment [1]; 111% in experiment [2]; 104% in experiment [3]; 101% in experiment [4]; 103% in experiment [5]; 102% in experiment [6]. Moreover, the growth is 106% in experiment [7] and 111% in experiment [8].
Turning to `Cn1cc(-c2nonc2-c2c[nH]c3ccc(Br)cc23)c2cc(Br)ccc21`, the growth in experiment [1] is 24.4%; in experiment [2], 76.8%; in experiment [3] it was 40.3%; in experiment [4] it was 55.9%; in experiment [5], 26.1%; in experiment [6], 22.7%. The growth was 39.8% in experiment [7] and 22.8% in experiment [8].

The record behind these values is PubChem BioAssay (NCI).
